The record followed here is PubChem BioAssay (NCATS).

Results filed as inconclusive are left out. Active and inactive are the calls of the source. Calls come from the whole dose curve; as a rule, active = well fitted inhibition curve with a large enough effect; inconclusive = small, poorly fitted or top-dose-only effect; inactive = flat fitted curve, though single readings scatter.

Common to all, as to experiment: qHTS profiling for inhibitors of Plasmodium falciparum proliferation (AID 504749); note: nearly all actives have a fitted effect of over 60% in size
Settings in all cases: P. falciparum in erythrocytes, SYBR Green DNA, 72 h; series mostly up to 28.7 µM
For orientation: qHTS replaces the single test concentration by a dilution series.

One test concerns CP203. A digest of the protocol:
(§1)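 Fluorescence of SYBR Green-bound parasite DNA, read at 485/535 nm, served as the growth measure. Infected erythrocytes were cultured with compound 72 h; artemisinin (0.29 uM) and DMSO wells defined the normalization range.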

In another test the test system is CP211. In short, it runs like this:
as §1

The subject of the next test is CP215. A digest of the protocol: as §1
Another test relates to CP217. A digest of the protocol:
as §1

The test system of a further test is CP237. A digest of the protocol: as §1
For a further test, the system named is CP238. In short, it runs like this:
as §1

The next test relates to CP250. In short, it runs like this: as §1
Another test relates to CP252. In short, it runs like this:
as §1

The next test has as its system CP256. A digest of the protocol: as §1
A further test relates to CP247. A digest of the protocol:
as §1
Potency is the fitted concentration of half-maximal effect.

Take `O=c1[nH]c(=O)c2ccccc2o1`: the Potency result in the test with CP203, in the test with CP215, with CP237, with CP238 and in the test on CP250 was “inactive” each time. Also, the molecule was classed as inactive in the test on CP211, in the test with CP217, in the test on CP252 and with CP256.

With `CC(CN(C)C)C(C)(O)Cc1ccc(Cl)cc1` (centres undefined), the Potency in the test with CP203 was 13.5 µM (active); in the test on CP237 it was 2.51 µM (active). Moreover, the molecule was called inactive in the test on CP217 and with CP252. Moreover, in the test with CP247, the Potency entry is “inactive”.

Regarding `CC1CCN(CCCC(=O)c2ccc(F)cc2)CC1`, the Potency entry in the test on CP203, with CP215, in the test with CP238, in the test on CP247 and with CP250 was “inactive” each time. Also, the call in the test on CP211, with CP217, in the test with CP252 and with CP256 was inactive.

Regarding `Cc1cc(OI)c(C(C)C)cc1-c1cc(C(C)C)c(OI)cc1C`, the Potency result with CP203, in the test with CP237 and in the test with CP250 was “inactive” each time. For the same molecule, the outcome in the test on CP211 and in the test with CP256 was inactive.

As to `CC(=O)OC[C@H]1O[C@@](COC(C)=O)(O[C@H]2O[C@H](COC(C)=O)[C@@H](OC(C)=O)[C@H](OC(C)=O)[C@H]2OC(C)=O)[C@@H](OC(C)=O)[C@@H]1OC(C)=O`, the Potency entry in the test on CP203, with CP215 and in the test on CP237 was “inactive” throughout. Moreover, in the test on CP211, the molecule was classed as inactive.

As for `CC(=O)Nc1ccc(OCCOCCOc2ccc(NC(C)=O)cc2)cc1`, the Potency result in the test on CP203, with CP215, with CP237, in the test on CP238 and in the test with CP250 was “inactive” in each case. In addition, the result in the test with CP211, in the test with CP217, in the test on CP252 and in the test with CP256 was inactive.

In the case of `Cc1ncc(CO)c(CN)c1O`, the Potency entry in the test on CP203, in the test with CP237, with CP238, in the test with CP247 and in the test on CP250 was “inactive” each time. In addition, the result in the test with CP211, in the test on CP217, in the test with CP252 and in the test on CP256 was inactive.

For `O=S1(=O)OC(c2ccc(O)cc2)(c2ccc(O)cc2)c2ccccc21`, the Potency result with CP203, in the test on CP237, in the test with CP238, in the test on CP247 and in the test on CP250 was “inactive” throughout. In addition, the molecule was called inactive with CP211, in the test with CP217, in the test on CP252 and with CP256.

With `O=C1c2ccccc2C(=O)C1c1ccc(Br)cc1`, the molecule was classed as inactive with CP211 and in the test with CP252. The Potency result in the test on CP237, in the test on CP238, with CP247 and in the test on CP250 was “inactive” throughout.

Consider `Cc1cc(-n2nc3ccc(Cl)cc3n2)c(O)c(C(C)(C)C)c1`, for which the Potency entry with CP203, in the test on CP215 and in the test on CP237 was “inactive” each time. The outcome in the test on CP211 was inactive.

In the case of `CCN1CC(CCN2CCOCC2)C(c2ccccc2)(c2ccccc2)C1=O` (centres undefined), the result in the test with CP211, with CP217, in the test with CP252 and in the test with CP256 was inactive. Also, the Potency entry in the test with CP215, with CP238, in the test on CP247 and in the test on CP250 was “inactive” throughout.

In the case of `CCCNC(C)(C)COC(=O)c1ccccc1`, the molecule was classed as inactive in the test on CP211, in the test with CP217, in the test with CP252 and with CP256. The Potency result with CP215, in the test on CP238, in the test with CP247 and in the test with CP250 was “inactive” each time.

With `CCOC(=O)[C@H](CCc1ccccc1)N[C@@H](C)C(=O)N1CCC[C@H]1C(=O)O`, the Potency entry with CP203, with CP237, in the test with CP238, with CP247 and with CP250 was “inactive” each time. In addition, the result in the test on CP211, in the test with CP217, in the test on CP252 and in the test on CP256 was inactive.

Regarding `CCCCCC(C)N` (centres undefined), the Potency result in the test on CP203, in the test with CP215, with CP238, with CP247 and with CP250 was “inactive” each time. In addition, the outcome in the test with CP211 and in the test with CP256 was inactive.

As to `O=C1c2cccc(O)c2C(=O)c2c(O)cccc21`, the result in the test on CP211, in the test on CP217, in the test with CP252 and in the test on CP256 was inactive. Moreover, the Potency entry in the test on CP215, in the test with CP237, in the test with CP238, in the test with CP247 and with CP250 was “inactive” throughout.

Take `Cc1c(NC(=O)c2cccnc2)c(=O)n(-c2ccccc2)n1C`: the Potency result with CP203, with CP237, in the test with CP238, with CP247 and in the test with CP250 was “inactive” throughout. Also, the call in the test on CP211, in the test with CP217, with CP252 and in the test with CP256 was inactive.

For the molecule `CC[N+](C)(CC)CCOC(=O)C1c2ccccc2Oc2ccccc21`, the Potency result in the test on CP203, in the test with CP215, in the test on CP237 and in the test on CP247 was “inactive” throughout. Also, the result in the test on CP211, in the test with CP217 and in the test on CP252 was inactive.

`COc1ccc(O)cc1`: the Potency result in the test on CP203, with CP215, in the test on CP237, with CP238 and in the test with CP250 was “inactive” throughout. Besides, the outcome in the test with CP211, with CP217, in the test with CP252 and in the test on CP256 was inactive.

For the molecule `Cc1onc(-c2ccccc2)c1-c1ccc(S(N)(=O)=O)cc1`, the Potency entry in the test on CP203, in the test with CP237, in the test with CP238, in the test on CP247 and in the test on CP250 was “inactive” in each case. The call in the test on CP211, with CP217, in the test with CP252 and in the test on CP256 was inactive.

As for `O=C(c1ccccc1)C(O)c1ccccc1` (centres undefined), the Potency entry with CP203, in the test on CP215, in the test with CP237 and in the test with CP238 was “inactive” each time. Moreover, the outcome with CP211, in the test on CP217, with CP252 and in the test on CP256 was inactive.

In the case of `NC(=O)CCCCC1CCSS1` (centres undefined), the Potency result in the test with CP203, in the test with CP238, in the test on CP247 and in the test with CP250 was “inactive” in each case. The outcome in the test on CP211, in the test with CP217, in the test with CP252 and in the test with CP256 was inactive.

Turning to `O=C1C(c2[nH]c3ccccc3c2O)=Nc2ccccc21`, in the test with CP238, the Potency entry is “inactive”. The outcome in the test on CP252 and in the test with CP256 was inactive.

In the case of `CN(C/C=C/C#CC(C)(C)C)Cc1cccc2ccccc12`, the Potency result with CP203, in the test with CP215, in the test on CP238, with CP247 and in the test on CP250 was “inactive” in each case. Besides, the molecule was classed as inactive in the test on CP211, in the test with CP217, in the test on CP252 and in the test on CP256.

Consider `COC(=O)c1ccccc1C(=O)c1ccc(OCCN2CCCCC2)cc1`, for which the Potency result in the test on CP203, in the test on CP215, with CP238, with CP247 and in the test on CP250 was “inactive” each time. The molecule was classed as inactive in the test on CP211, in the test with CP217, in the test with CP252 and in the test on CP256.

On to `COc1ccccc1Oc1c(NS(=O)(=O)c2ccc(C(C)(C)C)cc2)nc(-c2ncccn2)nc1OCCO`, for which the Potency result in the test on CP203, in the test with CP237, in the test on CP238, in the test on CP247 and with CP250 was “inactive” throughout. The molecule was called inactive with CP211, in the test with CP217, with CP252 and in the test with CP256.

Regarding `Cc1cc(NC(=O)C2=C(O)c3ccccc3S(=O)(=O)N2C)no1`, the Potency entry with CP203, with CP215, in the test with CP237, in the test with CP238 and in the test with CP250 was “inactive” throughout. For the same molecule, the outcome in the test with CP211, in the test with CP217, with CP252 and in the test on CP256 was inactive.

Regarding `NC(N)=NCCN1CCCCCCC1`, the Potency result in the test on CP203, with CP237, with CP238, in the test on CP247 and with CP250 was “inactive” throughout. Besides, the molecule was classed as inactive with CP211, in the test on CP217, in the test with CP252 and with CP256.

As to `CN1C[C@@H]2C[C@H]1CN2c1cc2c(cc1F)c(=O)c(C(=O)O)cn2C1CC1`, the Potency result in the test on CP247 and in the test with CP250 was “inactive” each time.

In the case of `COc1nccnc1NS(=O)(=O)c1ccc(N)cc1`, the Potency entry with CP203, with CP237, with CP238, with CP247 and in the test on CP250 was “inactive” in each case. For the same molecule, the outcome in the test with CP211, in the test with CP217, in the test with CP252 and with CP256 was inactive.
